Measured values published in PubChem BioAssay AID2284095 (EPA ToxCast).
Records with an inconclusive call do not appear. Active and inactive are the calls of the source. Rule for the calls: active = hit-call score of the fitted dose curve at least 0.9, where 1 is the maximum; inconclusive = response in the unintended direction; inactive = score below 0.9.

Each molecule was assayed against human Chymotrypsin Serine Peptidase, ELANE (gene 1991) (UniProt P08246) (assay: ERF_FR_ENZ_hELANE: Eurofins (ERF) Enzymatic Neutrophil Elastase LeadHunter Assay for human Chymotrypsin Serine Peptidase).
Protocol: ERF_FR_ENZ_hELANE is a biochemical, single-readout assay that uses extracted gene-proteins in a cell-free assay. Measurements were taken 0.5 hour after chemical dosing in a 96-well plate. See Neutrophil Elastase Human Chymotrypsin Serine Peptidase Enzymatic Assay, Cerep.ERF_FR_ENZ_hELANE is an assay component calculated from the ERF_FR_ENZ_hELANE assay. It is designed to measure enzyme activity using a type of enzyme reporter as detected by absorbance with spectrophotometry technology.Data from the assay component ERF_FR_ENZ_hELANE was analyzed at the assay endpoint, ERF_FR_ENZ_hELANE, in the positive analysis fitting direction relative to DMSO as the negative control and baseline of activity. Using a type of enzyme reporter, loss-of-signal activity can be used to understand changes in enzymatic activity as they relate to gene ELANE. To generalize the intended target to other relatable targets, this assay endpoint is annotated to the protease intended target family, where the subfamily is serine peptidase.
Human cells are incubated for 30 minutes at 37 C with MeOSAAPV-pNa (0.4 mM) as sunstrate and 3',4'dichloroisocoumarin as control inhibitor. Test Sample Requirements: Minimum for 1) Screen: 60 ul of 10 mM stock -OR- 1 mg (pre-weighed) for 10 uM final testing. 2) Dose Response: 90 ul of 10 mM stock -OR- 1 mg (pre-weighed) for a top concentration at 10 uM.

Sequence of human Chymotrypsin Serine Peptidase, ELANE (gene 1991) (P08246 whole entry, looked up): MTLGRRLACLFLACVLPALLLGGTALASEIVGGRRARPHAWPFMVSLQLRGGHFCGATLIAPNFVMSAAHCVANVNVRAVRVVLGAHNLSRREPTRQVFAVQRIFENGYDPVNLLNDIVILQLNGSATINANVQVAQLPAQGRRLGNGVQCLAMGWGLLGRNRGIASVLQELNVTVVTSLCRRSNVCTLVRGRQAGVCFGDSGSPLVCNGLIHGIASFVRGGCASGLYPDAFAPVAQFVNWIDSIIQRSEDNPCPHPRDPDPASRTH

Row | Structure (SMILES) | outcome | AC50
1 | COc1cc(CCC(=O)CC(=O)CCc2ccc(O)c(OC)c2)ccc1O | inactive | 
2 | COc1cc(/C=C/C(=O)CC(=O)/C=C/c2ccc(O)c(OC)c2)ccc1O | inactive | 
3 | O=C(/C=C/c1ccc(O)cc1)CC(=O)/C=C/c1ccc(O)cc1 |  | 8.6 µM (active)
